Out of some 5,500 compounds screened, about 2,000 (36%) were called active. Roughly 18% stayed inconclusive and do not appear here. Rule as the data show it: active = normalized growth mostly below about 0.91 (no sharp cut-off); inconclusive = no clear call, values can overlap the other calls; inactive = mostly above about 0.92. Some of the results follow.
Assay: chemical genetic growth profiling, strain panel (AID 1159580);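 also: tested at 20 µM; growth read once vehicle control cultures reached saturation at 30 °C; 1 = growth at the plate median or of vehicle wells; lower values mean less growth of the strain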
Conditions: growth OD

Measured: normalized growth

CC(=O)OCC(=O)[C@@]12OC3(CCCC3)O[C@@H]1CC1C3CCC4=CC(=O)C=C[C@]4(C)[C@@]3(F)[C@@H](O)C[C@@]12C (some centres not stated)
inactive: S. cerevisiae deletion strains, locus YJR075W, strain HOC1, stronger effect = lower value 1.01 | S. cerevisiae deletion strains, locus YKL009W, strain mrt4, stronger effect = lower value 0.967 | S. cerevisiae deletion strains, locus YKL068W, stronger effect = lower value 0.991 | S. cerevisiae deletion strains, locus YKL085W, strain MDH1 (second series), stronger effect = lower value 0.994 | S. cerevisiae deletion strains, locus YKL085W, strain MDH1, stronger effect = lower value 0.994 | S. cerevisiae deletion strains, locus YKL160W, strain elf1, stronger effect = lower value 1.01 | S. cerevisiae deletion strains, locus YKL190W, strain CNB1, stronger effect = lower value 0.997 | S. cerevisiae deletion strains, locus YKR001C, strain vps1, stronger effect = lower value 0.985 | S. cerevisiae deletion strains, locus YKR026C, strain gcn3, stronger effect = lower value 1.02 | S. cerevisiae deletion strains, locus YKR091W, strain srl3, stronger effect = lower value 1.01 | S. cerevisiae deletion strains, locus YLL001W, strain dnm1, stronger effect = lower value 1 | S. cerevisiae deletion strains, locus YLL026W, stronger effect = lower value 1.01 | S. cerevisiae deletion strains, locus YLL041C, strain sdh2, stronger effect = lower value 1.02 | S. cerevisiae deletion strains, locus YLR027C, strain aat2, stronger effect = lower value 1.01 | S. cerevisiae deletion strains, locus YLR039C, strain RIC1, stronger effect = lower value 0.94 | S. cerevisiae deletion strains, locus YLR058C, strain SHM2, stronger effect = lower value 1.01 | S. cerevisiae deletion strains, locus YLR102C, strain apc9, stronger effect = lower value 0.992 | S. cerevisiae deletion strains, locus YLR113W, strain HOG1, stronger effect = lower value 0.989 | S. cerevisiae deletion strains, locus YLR221C, strain rsa3, stronger effect = lower value 1.01 | S. cerevisiae deletion strains, locus YLR258W, strain gsy2, stronger effect = lower value 1.02 | S. cerevisiae deletion strains, locus YLR262C, strain YPT6 (second series), stronger effect = lower value 1 | S. cerevisiae deletion strains, locus YLR262C, strain YPT6, stronger effect = lower value 0.961 | S. cerevisiae deletion strains, locus YLR268W, strain sec22, stronger effect = lower value 0.958 | S. cerevisiae deletion strains, locus YLR320W, strain mms22, stronger effect = lower value 1.02 | S. cerevisiae deletion strains, locus YLR330W, strain CHS5, stronger effect = lower value 1.01 | S. cerevisiae deletion strains, locus YLR342W, strain FKS1 (second series), stronger effect = lower value 1.05 | S. cerevisiae deletion strains, locus YLR342W, strain FKS1, stronger effect = lower value 1.02 | S. cerevisiae deletion strains, locus YLR357W, strain rsc2, stronger effect = lower value 1.04 | S. cerevisiae deletion strains, locus YLR370C, strain arc18, stronger effect = lower value 1.02 | S. cerevisiae deletion strains, locus YLR371W, strain rom2, stronger effect = lower value 0.984 | S. cerevisiae deletion strains, locus YLR384C, strain iki3, stronger effect = lower value 1.01 | S. cerevisiae deletion strains, locus YLR418C, strain cdc73, stronger effect = lower value 0.944 | S. cerevisiae deletion strains, locus YML016C, strain PPZ1, stronger effect = lower value 1.02 | S. cerevisiae deletion strains, locus YML032C, strain rad52, stronger effect = lower value 0.968 | S. cerevisiae deletion strains, locus YML120C, strain ndi1, stronger effect = lower value 1.02 | S. cerevisiae deletion strains, locus YML124C, strain tub3, stronger effect = lower value 0.988 | S. cerevisiae deletion strains, locus YMR058W, strain fet3, stronger effect = lower value 1.02 | S. cerevisiae deletion strains, locus YMR078C, strain ctf18, stronger effect = lower value 1 | S. cerevisiae deletion strains, locus YMR125W, strain sto1, stronger effect = lower value 1.03 | S. cerevisiae deletion strains, locus YMR129W, stronger effect = lower value 1.02 | S. cerevisiae deletion strains, locus YMR205C, strain PFK2, stronger effect = lower value 1.02 | S. cerevisiae deletion strains, locus YMR223W, strain ubp8, stronger effect = lower value 1.01 | S. cerevisiae deletion strains, locus YMR231W, strain pep5, stronger effect = lower value 1.01 | S. cerevisiae deletion strains, locus YMR263W, strain SAP30, stronger effect = lower value 1.01 | S. cerevisiae deletion strains, locus YMR307W, strain GAS1, stronger effect = lower value 1.11 | S. cerevisiae deletion strains, locus YNL067W, strain RPL9B, stronger effect = lower value 1 | S. cerevisiae deletion strains, locus YNL071W, strain lat1, stronger effect = lower value 1.01 | S. cerevisiae deletion strains, locus YNL128W, strain TEP1, stronger effect = lower value 1.03 | S. cerevisiae deletion strains, locus YNL153C, strain GIM3, stronger effect = lower value 0.996 | S. cerevisiae deletion strains, locus YNL183C, strain NPR1, stronger effect = lower value 0.954 | S. cerevisiae deletion strains, locus YNL209W, strain ssb2, stronger effect = lower value 1.01 | S. cerevisiae deletion strains, locus YNL233W, strain BNI4, stronger effect = lower value 1.01 | S. cerevisiae deletion strains, locus YNL248C, strain rpa49, stronger effect = lower value 0.978 | S. cerevisiae deletion strains, locus YNL250W, strain rad50, stronger effect = lower value 0.994 | S. cerevisiae deletion strains, locus YNL271C, strain bni1, stronger effect = lower value 0.984 | S. cerevisiae deletion strains, locus YNL298W, strain CLA4, stronger effect = lower value 0.982 | S. cerevisiae deletion strains, locus YNL307C, strain MCK1, stronger effect = lower value 0.992 | S. cerevisiae deletion strains, locus YNL322C, strain KRE1 (second series), stronger effect = lower value 1.03 | S. cerevisiae deletion strains, locus YNL322C, strain KRE1, stronger effect = lower value 1.01 | S. cerevisiae deletion strains, locus YNR049C, strain mso1, stronger effect = lower value 1.03 | S. cerevisiae deletion strains, locus YNR052C, strain pop2, stronger effect = lower value 0.99 | S. cerevisiae deletion strains, locus YOL006C, strain TOP1, stronger effect = lower value 1.01 | S. cerevisiae deletion strains, locus YOL012C, strain htz1 0.599 | S. cerevisiae deletion strains, locus YOL147C, strain pex11, stronger effect = lower value 1 | S. cerevisiae deletion strains, locus YOR001W, strain rrp6, stronger effect = lower value 1.02 | S. cerevisiae deletion strains, locus YOR061W, strain CKA2, stronger effect = lower value 1.01 | S. cerevisiae deletion strains, locus YOR069W, strain VPS5, stronger effect = lower value 1.01 | S. cerevisiae deletion strains, locus YOR070C, strain gyp1, stronger effect = lower value 1.02 | S. cerevisiae deletion strains, locus YOR080W, strain dia2, stronger effect = lower value 1.04 | S. cerevisiae deletion strains, locus YOR083W, strain WHI5, stronger effect = lower value 0.998 | S. cerevisiae deletion strains, locus YOR106W, strain vam3, stronger effect = lower value 1.01 | S. cerevisiae deletion strains, locus YOR136W, strain idh2, stronger effect = lower value 0.981 | S. cerevisiae deletion strains, locus YOR144C, strain elg1, stronger effect = lower value 0.991 | S. cerevisiae deletion strains, locus YOR184W, strain ser1, stronger effect = lower value 0.983 | S. cerevisiae deletion strains, locus YOR231W, strain MKK1, stronger effect = lower value 0.963 | S. cerevisiae deletion strains, locus YOR265W, strain rbl2, stronger effect = lower value 1.02 | S. cerevisiae deletion strains, locus YOR270C, strain vph1, stronger effect = lower value 0.921 | S. cerevisiae deletion strains, locus YOR290C, strain snf2, stronger effect = lower value 1.01 | S. cerevisiae deletion strains, locus YOR316C, strain cot1, stronger effect = lower value 1 | S. cerevisiae deletion strains, locus YPL051W, strain arl3, stronger effect = lower value 1.02 | S. cerevisiae deletion strains, locus YPL055C, strain LGE1, stronger effect = lower value 1.01 | S. cerevisiae deletion strains, locus YPL078C, strain atp4, stronger effect = lower value 1.01 | S. cerevisiae deletion strains, locus YPL106C, strain sse1, stronger effect = lower value 1.1 | S. cerevisiae deletion strains, locus YPL240C, strain hsp82, stronger effect = lower value 1.01 | S. cerevisiae deletion strains, locus YPL241C, strain CIN2, stronger effect = lower value 1.01 | S. cerevisiae deletion strains, locus YPL256C, strain CLN2, stronger effect = lower value 0.975 | S. cerevisiae deletion strains, locus YPR119W, strain clb2, stronger effect = lower value 0.982 | S. cerevisiae deletion strains, locus YPR141C, strain kar3, stronger effect = lower value 0.989 | S. cerevisiae deletion strains, locus YPR163C, strain tif3, stronger effect = lower value 0.98 | S. cerevisiae deletion strains, locus YPR167C, strain met16, stronger effect = lower value 0.999 | S. cerevisiae deletion strains, strain wtn01, stronger effect = lower value 0.98 | S. cerevisiae strains, strain wild type, stronger effect = lower value 1.01

Reference: PubChem BioAssay AID1159580 (chemical genetic matrix, 2015)
